# Out of some 190,000 compounds screened, about 570 (0.3%) were called active. This is one part of a sample in which actives are shown more often than they occur.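 Rule for the calls: active = z-score above 3 at 5 µM with at least 500 cells counted in the well; inconclusive = wells under 500 cells, flagged as cytotoxic or low count; inactive = the rest.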
# Experiment: up-regulation of insulin promoter-GFP reporter – imaging, high-content screening, mouse beta cells (AID 1625);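 for cell count: total cells summed across four imaged fields per well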
# Conditions: MIN6 insulin promoter-GFP reporter, at 5 µM; cell count: measured here: cytotoxicity, nuclei count; z-score: stronger effect = higher value
SMILES,cell count [cells],z-score
CC(C)OCCCNC(=O)C1CC(=O)N(C2CCCCCCC2)C1 (stereo unspecified),1560,-0.3 (inactive)
CN1CCNC(=O)C1CC(=O)NCCC1=CCCCC1 (stereo unspecified),1390,3.77 (active)
O=C(Nc1nnc(SCc2c(Cl)cccc2Cl)s1)c1cccc([N+](=O)[O-])c1,1070,0.41 (inactive)
O=C(CSc1ccc(-c2ccccc2)nn1)NCC1CCCO1 (stereo unspecified),1230,3.02 (active)
Cc1nn(CC2CC2)c(=O)n1N(C)c1ncc(C(F)(F)F)cc1Cl,1660,-0.16 (inactive)
CCN(CC)CCNCC(=O)Nc1ccc(Oc2ccccc2)cc1,919,-0.39 (inactive)
O=C(CN1C(=O)CC(c2ccccc2)S(=O)(=O)c2ccccc21)NC1CCCC1 (stereo unspecified),1220,-1.1 (inactive)
COc1ccc(-c2[nH]ncc2CN(Cc2nccn2C)C(C)C)cc1F,1490,-1.07 (inactive)
O=C1N(c2ccccc2)C(=Nc2ccccc2)SC12CC2,1070,-0.2 (inactive)
CCOc1c2ccc(C(=O)NCc3ccc(OC(F)(F)F)cc3)cc2nn1C,1370,2.39 (inactive)
Cc1oc(C(N)=O)cc1COc1ccc(C(N)=O)cc1,1120,-0.28 (inactive)
CSc1ccc(CN2C(=O)NC3(CCCCCC3)C2=O)cc1,1210,-0.36 (inactive)
COc1ccc(N2C(=O)C(Cc3ccccc3)NC2=S)cc1 (stereo unspecified),1180,0.5 (inactive)
O=C(COC(=O)C1CCCCC1)Nc1ccc([N+](=O)[O-])cc1,1220,-0.06 (inactive)
Cc1ccc(C(=O)N/C(=C/c2cccs2)C(=O)N2CCCCC2)cc1,1270,0.22 (inactive)
O=C1CCCCC(=O)c2ccccc2N1,1400,0.07 (inactive)
CCOC(=O)C1CCN(C(=O)Nc2cccc(OC)c2)CC1,1010,-0.44 (inactive)
CNC(=S)NNC(=O)c1cccn(Cc2ccccc2)c1=O,1390,-0.17 (inactive)
CCOc1ccc(-n2cnc3c(=O)[nH]c(N)nc32)cc1,1510,-0.16 (inactive)
O=C(NCCc1ccccn1)c1cccnc1Oc1ccc(Cl)cc1,1560,-0.11 (inactive)

SMILES,cell count [cells],z-score
COc1ccc(-n2c(SCC(=O)OC(C)C)nnc2-c2ccccn2)cc1,1260,0.29 (inactive)
CCCCOc1ccc(CON(C(C)=O)C(C)=O)cc1Cl,1140,-0.26 (inactive)
COc1ccc(F)cc1S(=O)(=O)N1CCCCC1,1090,0.19 (inactive)
c1ccc2[nH]c(NCCN3CCOCC3)nc2c1,1180,0.66 (inactive)
CC(=O)Nc1ccc(CC#N)cc1,1210,-0.63 (inactive)
Cc1occc1C(=O)N1CCCc2ccccc21,1220,0.1 (inactive)
Cc1c(C(=O)N2CCCc3ccccc32)sc2nc(-c3ccccc3)cn12,661,1.22 (inactive)
Cc1[nH]n(-c2ccc([N+](=O)[O-])cc2)c(=O)c1C=NCCN1CCN(C(=O)c2ccccc2F)CC1,1450,4.48 (active)
O=C(O)CC1=C(Nc2ccccc2)C(=O)N(c2ccccc2)C1c1ccc(Cl)cc1 (stereo unspecified),1370,-0.28 (inactive)
CC1CCN(c2ccc([N+](=O)[O-])cc2C(N)=O)CC1,1470,0.15 (inactive)
Cc1nc2c(c(=O)n1Cc1ccco1)c1nc3ccccc3nc1n2Cc1ccccc1,1260,-1.6 (inactive)
Cc1ccc(-n2c(Cc3cccs3)nnc2SCC(=O)OC(C)C)cc1,993,3.05 (active)
CCCn1nc2cc(C(=O)NCc3ccccc3)ccc2c1OCC,1430,4.73 (active)
Cc1cc(C)cc(NC(=O)C2CCN(c3nc(C)cc(C)n3)CC2)c1,1460,-0.69 (inactive)
O=C(Nc1ccc2c(c1)OCCO2)C1CCCN(c2ncccn2)C1 (stereo unspecified),1560,-0.18 (inactive)
O=S(=O)(NCCc1csc(-c2ccccc2)n1)c1cccnc1,1020,0.1 (inactive)
O=C(Nc1nnc(Cc2ccccc2)s1)c1cnccn1,1430,0.26 (inactive)
CSc1nc(-c2ccco2)nn1C(=O)c1ccccc1Cl,983,-0.05 (inactive)
Cc1ccnc(NC(=O)CCCOc2ccccc2)c1,1410,-0.12 (inactive)
CN1CCN(c2ccc(S(=O)(=O)N3CCOCC3)cc2NC(=O)CCc2ccccc2)CC1,1040,0.32 (inactive)

SMILES,cell count [cells],z-score
CN(CC(=O)Nc1ccc(F)cc1)CC(=O)Nc1ccc(Cl)c(S(=O)(=O)N2CCOCC2)c1,1070,-0.46 (inactive)
CCCN(c1ccc(C)cc1)c1nc(=O)c2cccnc2s1,1150,0.79 (inactive)
Cc1cc(C)nc(N2CCC(C(=O)Nc3ccc4c(c3)OCCO4)CC2)n1,1130,3.37 (active)
O=C(NCCCN1CCCCCC1)C1CC(=O)N(C2CCCC2)C1 (stereo unspecified),1560,4.02 (active)
COc1cccc(NCCC(=O)c2cccc([N+](=O)[O-])c2)c1,1430,-0.59 (inactive)
COc1cc2c(C(=O)N3CCN(C)CC3)c(CSc3ccccc3)n(C)c2cc1Br,1290,-0.8 (inactive)
CCOc1ccc(NS(=O)(=O)c2cc(C)c(C)cc2C)cc1,1460,0.61 (inactive)
COc1cc(/C=N/Nc2nc3ccccc3s2)ccc1O,924,-0.19 (inactive)
[O-][N+]12CCCCC1CCCC2CO (stereo unspecified),977,0.05 (inactive)
COC(=O)c1scc(S(=O)(=O)C(C)(C)C)c1-n1cccc1,1430,0.89 (inactive)
O=c1c([N+](=O)[O-])cccn1Cc1ccc(F)cc1Cl,1280,3.36 (active)
O=C(Cc1nn[nH]n1)NCCC1=CCCCC1,1260,-0.63 (inactive)
Cc1ccccc1Cn1c2ccccc2c2cnn(CC(=O)NCc3ccco3)c(=O)c21,1130,-0.15 (inactive)
CN1CCN(C(c2cc3cc4c(cc3[nH]c2=O)OCCO4)c2nnnn2C2CCCC2)CC1 (stereo unspecified),1180,-0.16 (inactive)
CCOc1cccc(/C=C/c2ccc3ccccc3n2)c1OC(C)=O,1230,-0.46 (inactive)
Cc1nn(-c2ccccc2)c(C)c1NC(=O)CCl,1030,3.88 (active)
CC(=O)Nc1nc(C)c(-c2csc(Nc3ccc(S(N)(=O)=O)cc3)n2)s1,1500,-2.49 (inactive)
COc1cc(SC)ccc1C(=O)Nc1cc(C)ccn1,1210,0 (inactive)

# — PubChem BioAssay AID1625 (Sanford-Burnham Center for Chemical Genomics, 2009)
